# Bioassay records as filed in PubChem BioAssay.
# A selection: hits, their analogues and other compounds. The true share with any hit is near 0.9%.
# TR-FRET SRC-2 ct: TR-FRET artefact, counter-screen to PPARgamma/SRC-2 agonist assay; TR-FRET ratio at 8 µM; stronger effect = higher value; AID 1049; 0.4% of 200,000 active; in the data active means TR-FRET ratio above about 2000
# PPARg SRC-1 ag: PPARgamma-driven SRC-1 recruitment agonism. activation, % at 8 µM. 0.41% of 200,000 active. P37231. AID 631. PPARgamma-SRC-1 coactivator recruitment biochemical assay; in the data active means activation above about 19%;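 further: 0% = DMSO and 100% = reference agonist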
# SRC1 TRFRET art: counter-screen for PPARgamma SRC-1 recruitment agonists: TR-FRET artefact. TR-FRET detection artefact counter-screen, emission ratio; stronger effect = higher value. TR-FRET ratio at 8 µM. 0.34% of 99,000 active. AID 1051; in the data active means TR-FRET ratio above about 2300
# SRC3 TRFRET art: flags TR-FRET format artefacts in PPARgamma SRC-3 recruitment agonist screen; TR-FRET artefact counter-screen, PPARgamma/SRC-3 format; stronger effect = higher value; TR-FRET ratio at 8 µM; 0.39% of 99,000 active; in the data active means TR-FRET ratio above about 2000
# PPARg SRC3 recr: promotes SRC-3 coactivator recruitment by human PPARgamma; P37231; biochemical PPARgamma/SRC-3 coactivator recruitment assay; activation, % at 8 µM; 0.26% of 200,000 active; in the data active means activation above about 23%;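 further: 0% = DMSO and 100% = reference agonist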
# PPARg SRC-2 ag: PPARgamma-driven SRC-2 recruitment agonism; PPARgamma LBD-SRC-2 recruitment, biochemical; activation, % at 8 µM; 0.34% of 200,000 active; AID 1032;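 further: 0% = vehicle and 100% = reference agonist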
# PPARg SRC2 ag: confirmation of agonists of SRC-2 recruitment by human PPARgamma; 52% of 790 active; AID 1297; activation, % at 8 µM; biochemical SRC-2 recruitment by PPARgamma; shares compounds with PPARg SRC3 recr;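 further: 0% = vehicle alone and 100% = reference agonist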
# PPARg SRC1 ag: human PPARgamma SRC-1 recruitment agonism, confirmation. 43% of 790 active. shares compounds with PPARg SRC3 recr. PPARgamma–SRC-1 coactivator recruitment biochemical assay. AID 1300. activation, % at 8 µM; in the data active means activation above about 20%;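 further: 0% = vehicle wells and 100% = reference agonist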
# PPARg SRC3 ag: confirmation of agonists of SRC-3 recruitment by human PPARgamma; biochemical PPARgamma-SRC-3 coactivator recruitment, agonist mode; 29% of 790 active; shares compounds with PPARg SRC3 recr; activation, % at 8 µM; in the data active means activation above about 24%;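 further: 0% = vehicle wells and 100% = reference agonist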
# Target sequence (P37231 whole entry, looked up): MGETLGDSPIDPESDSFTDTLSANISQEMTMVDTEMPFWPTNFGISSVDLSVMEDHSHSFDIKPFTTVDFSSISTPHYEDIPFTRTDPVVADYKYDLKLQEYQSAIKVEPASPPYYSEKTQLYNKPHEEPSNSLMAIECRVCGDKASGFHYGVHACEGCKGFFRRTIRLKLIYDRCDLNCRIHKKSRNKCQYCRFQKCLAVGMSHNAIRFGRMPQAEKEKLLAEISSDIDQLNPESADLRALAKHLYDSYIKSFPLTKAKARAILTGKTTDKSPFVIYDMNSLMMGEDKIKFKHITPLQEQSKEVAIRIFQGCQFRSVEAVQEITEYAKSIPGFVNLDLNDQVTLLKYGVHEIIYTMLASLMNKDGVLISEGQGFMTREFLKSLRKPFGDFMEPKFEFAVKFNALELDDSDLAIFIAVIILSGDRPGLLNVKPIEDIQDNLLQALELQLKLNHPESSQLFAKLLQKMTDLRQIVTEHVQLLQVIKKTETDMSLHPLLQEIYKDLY
# Target sequence (Q9Y6Q9 whole entry, looked up): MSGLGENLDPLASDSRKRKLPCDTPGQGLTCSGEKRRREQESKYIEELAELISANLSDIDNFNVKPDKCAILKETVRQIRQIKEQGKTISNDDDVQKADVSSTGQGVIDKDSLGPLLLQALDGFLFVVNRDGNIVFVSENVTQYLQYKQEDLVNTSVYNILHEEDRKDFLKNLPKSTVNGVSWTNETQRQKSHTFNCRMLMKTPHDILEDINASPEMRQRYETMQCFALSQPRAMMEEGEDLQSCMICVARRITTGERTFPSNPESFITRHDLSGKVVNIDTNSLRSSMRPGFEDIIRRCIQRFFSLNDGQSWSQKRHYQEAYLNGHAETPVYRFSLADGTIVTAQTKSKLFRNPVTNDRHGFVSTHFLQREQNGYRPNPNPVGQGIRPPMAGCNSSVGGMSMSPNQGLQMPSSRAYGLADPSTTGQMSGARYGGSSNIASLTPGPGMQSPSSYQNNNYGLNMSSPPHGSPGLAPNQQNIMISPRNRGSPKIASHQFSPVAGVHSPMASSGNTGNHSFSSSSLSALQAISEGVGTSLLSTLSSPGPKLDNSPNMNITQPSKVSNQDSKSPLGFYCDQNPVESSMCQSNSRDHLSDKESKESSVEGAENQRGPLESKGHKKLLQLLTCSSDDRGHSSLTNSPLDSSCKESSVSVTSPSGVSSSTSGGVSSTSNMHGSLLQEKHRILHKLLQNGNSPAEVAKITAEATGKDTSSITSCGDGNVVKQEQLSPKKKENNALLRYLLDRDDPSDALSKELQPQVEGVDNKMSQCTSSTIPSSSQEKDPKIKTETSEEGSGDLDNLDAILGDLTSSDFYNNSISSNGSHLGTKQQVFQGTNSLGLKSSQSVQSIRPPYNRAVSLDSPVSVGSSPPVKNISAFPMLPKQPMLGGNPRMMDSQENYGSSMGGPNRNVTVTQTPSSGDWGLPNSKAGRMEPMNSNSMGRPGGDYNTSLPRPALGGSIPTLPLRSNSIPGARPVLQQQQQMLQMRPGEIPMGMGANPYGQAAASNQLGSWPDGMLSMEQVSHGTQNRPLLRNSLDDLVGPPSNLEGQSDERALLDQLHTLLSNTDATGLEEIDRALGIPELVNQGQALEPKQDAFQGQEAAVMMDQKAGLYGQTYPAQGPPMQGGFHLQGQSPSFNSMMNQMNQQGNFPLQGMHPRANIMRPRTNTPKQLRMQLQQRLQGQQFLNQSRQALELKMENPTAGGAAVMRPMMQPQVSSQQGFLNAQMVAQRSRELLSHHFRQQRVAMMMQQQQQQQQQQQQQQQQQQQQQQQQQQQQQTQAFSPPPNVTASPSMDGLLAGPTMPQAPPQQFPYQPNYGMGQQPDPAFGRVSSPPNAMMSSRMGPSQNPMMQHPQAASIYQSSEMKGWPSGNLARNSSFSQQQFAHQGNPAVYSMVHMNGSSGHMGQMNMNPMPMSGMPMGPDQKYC
# Active calls of the source: *; · = no result shown. Unless noted, no stated cut-off is given here; in the data, active means activation above about 22%; inactive means the rest.
SMILES,TR-FRET SRC-2 ct,PPARg SRC-1 ag,SRC1 TRFRET art,SRC3 TRFRET art,PPARg SRC3 recr,PPARg SRC-2 ag,PPARg SRC2 ag,PPARg SRC1 ag,PPARg SRC3 ag
CN1CCN(C(=O)CCCOc2cc(=O)n(C)c3ccccc23)CC1,1511,5.6,·,·,6.5,6.6,·,·,·
COc1ccccc1C(=O)Nc1cccnc1,1551,5.7,1929,1667,3.5,9.7,·,·,·
O=C1c2ccccc2C(=O)N1c1cccc(-c2csc(Nc3ccc4c(c3)OCO4)n2)c1,1630,18.8,2024,1746,12.4,25.6*,13.8,12.3,8.3
COc1cc(-c2nc3ccccn3c2/N=C/c2ccc(F)cc2)ccc1O,1636,9.6,2014,1737,3.0,1.3,·,·,·
Cc1ccc(-n2ncc(Br)c(Br)c2=O)cc1,1799,15.7,2278,1996,17.6,16.7,·,·,·
Cn1c(=O)cc(SCC(=O)NCC2CCCO2)c2ccc(Cl)cc21 (stereo not drawn),2967*,63.4*,·,·,112.2*,89.7*,42.9*,27.9*,29.1*
CNc1ccncc1S(=O)(=O)NC,1562,11.3,1853,1526,3.0,-3.9,·,·,·
CCCCCn1c(CN2CCN(c3cccc(Cl)c3)CC2)nc2c1c(=O)n(C)c(=O)n2C,1344,6.0,·,·,1.7,-8.6,·,·,·
COc1ccccc1NS(=O)(=O)c1cc(NC(=O)C2CCCC2)ccc1N1CCOCC1,1800,4.9,1988,1642,0.7,14.2,·,·,·
Cc1ccccc1OCc1nc2ccccc2[nH]1,1505,3.2,1770,1739,-0.8,1.9,·,·,·
Cc1ccc(C2=NC3(CCCCC3)NC2=S)cc1,1697,-1.7,1722,1567,0.1,-2.1,·,·,·
O=C1c2ccccc2C(=O)C1c1ccc(O)cc1,1592,21.3*,2190,1745,4.8,4.9,·,·,·
O=C(c1ccccc1)c1ccc2nc(-c3ccc(NC(=O)c4ccccc4Br)cc3)[nH]c2c1,2003*,8.6,·,·,7.8,-0.5,·,·,·
CC(=O)c1ccc(N2CCN(C(=O)c3ccc(Cn4c(=S)[nH]c5ccc(N6CCOCC6)cc5c4=O)cc3)CC2)cc1,3627*,39.6*,4282*,3877*,34.7*,36.7*,19.3,14.8,12.2
CN(C)S(=O)(=O)c1ccc(C(=O)Nc2ccccc2F)cc1,1422,0.1,·,·,-1.5,8.9,·,·,·
Cc1ccc(-n2c(=S)[nH]c3c(oc4ccccc43)c2=O)cc1C,1894,9.2,1933,2010,4.9,18.2,·,·,·
COC(=O)c1ccc(N2CCN(C)CC2)c(NC(=O)c2cc3ccccc3o2)c1,1388,-3.0,·,·,-8.3,-6.7,·,·,·
CC(=O)c1cccc(NC(=O)c2cc3ccccn3n2)c1,1832,6.4,·,·,4.3,24.5*,·,·,·
C=CCn1cc(/C=N\NC(=O)c2cc3c(ccc4ccccc43)o2)c2ccccc21,1672,4.7,·,·,1.4,6.7,·,·,·
COc1ccc2c(c1)c(=O)oc1cc(O)ccc12,1582,-2.4,1714,1675,2.8,5.1,·,·,·
O=C1N=c2ccccc2=C1c1sc(=S)n(NC(=O)c2cccc(O)c2)c1O,1790,21.8*,2026,2060*,14.3,11.5,35.1*,26.6*,22.4
Cc1csc(NC(=O)CCSCCc2ccccn2)n1,1691,0.4,·,·,-0.4,-4.3,·,·,·
CCOCCCNC(=O)/C(C#N)=C/c1ccc(Cl)c([N+](=O)[O-])c1,1826,16.0,1865,1683,30.1*,10.9,10.1,19.5,20.1
COC(=O)c1cc2c(C)c(C)c3ccccn3c-2c1C(=O)OC,2102*,18.5,·,·,35.3*,31.8*,7.1,6.7,4.4
CC(=O)N1CCN(c2ccc(Nc3ncnc4c3oc3ccccc34)cc2)CC1,1766,15.0,·,·,13.2,23.2*,1.7,3.0,2.3
SMILES,TR-FRET SRC-2 ct,PPARg SRC-1 ag,SRC1 TRFRET art,SRC3 TRFRET art,PPARg SRC3 recr,PPARg SRC-2 ag,PPARg SRC2 ag,PPARg SRC1 ag,PPARg SRC3 ag
Cn1c(=Nc2ccc(N3CCOCC3)cc2)ccc2ccccc21,1413,-3.4,·,·,-5.6,-5.4,·,·,·
CCCN1C(=O)/C(=C/c2nc3ccccc3c(=O)[nH]2)c2ccccc21,1540,8.2,2066,1540,-1.0,2.3,·,·,·
N#Cc1c(N)n[nH]c1CCCN,1515,-4.9,·,·,2.6,0.1,·,·,·
O=S(=O)(/C=C/c1ccccc1)N1CCN(c2nc(-c3cccnc3)nc3ccccc23)CC1,1899,5.3,2657*,2270*,7.4,7.1,·,·,·
CCn1c(=O)cc(SCC(=O)Nc2cccnc2)c2ccccc21,2082*,19.4*,·,·,26.6*,44.5*,30.8*,19.8*,18.2
CCOc1ccc(C(C)NC(=O)c2ccccc2F)cc1 (stereo not drawn),1584,-1.3,1978,1462,-3.0,-5.3,·,·,·
O=C(CSc1c2c(nc3cc(Cl)ccc13)CCCC2)NCCN1CCOCC1,2224*,27.2*,2381*,2338*,18.9,31.7*,16.2,13.4,12.9
c1ccc(-c2nn3c(Cn4nnc5ccccc54)nnc3s2)nc1,1462,4.5,·,·,10.2,6.2,·,·,·
Cn1c(=O)cc(OCC(=O)NCCCN2CCN(Cc3ccccc3)CC2)c2ccccc21,1472,3.4,·,·,3.6,7.6,·,·,·
CCCC(=O)N1N=C(c2ccccc2)CC1c1cn(C)c2ccccc12 (stereo not drawn),1652,0.5,1917,1691,5.0,3.3,·,·,·
CCSc1nc(N)c2c3c(sc2n1)CCC3,2185*,18.4,·,·,31.8*,28.0*,20.0,12.9,13.5
O=c1c2oc3ccccc3c2[nH]c(=S)n1-c1ccc(F)cc1,2177*,16.4,2641*,2296*,13.3,26.0*,13.0,4.7,8.8
N/C(=N\OC(=O)COc1ccc(Br)cc1Cl)c1ccccn1,1664,9.3,1963,1619,4.1,5.0,·,·,·
O=C(c1ccco1)N1N=C(c2ccc(Cl)cc2)CC1(O)C(F)(F)F (stereo not drawn),1680,5.2,1753,1690,6.1,3.0,·,·,·
O=C(c1cc(COc2ccc(F)cc2Cl)on1)N1CCC(OCc2cccnc2)CC1,1728,9.4,2026,1604,4.1,4.0,·,·,·
Cn1c(=O)cc(SCC(=O)N2CCN(c3ccccn3)CC2)c2ccccc21,2556*,38.3*,·,·,53.0*,55.4*,39.9*,29.1*,27.3*
CN(C)c1ccc(N/C=C/C(=O)c2ccc(F)cc2)cc1,1739,7.7,·,·,26.5*,21.0,8.5,4.9,5.7
Cc1cn(S(=O)(=O)c2ccc(Br)c3ccccc23)cn1,2712*,30.8*,·,·,51.9*,49.0*,40.4*,26.3*,27.8*
COC(=O)CNc1n[nH]c(=S)[nH]c1=O,4234*,99.8*,·,·,156.0*,120.7*,118.7*,86.2*,82.2*
